Bioassay records deposited in PubChem by Pan Lab, Icahn School of Medicine at Mount Sinai.
ROC1-CUL1 inh = human ROC1-CUL1 E3 ligase inhibition; AID 1347404; inhibition, % at 10 µM; 140,000 compounds, 0.6% hits; in vitro K48 di-Ub FRET, acceptor:donor ratio, 45 min; P62877+Q13616; in the data active means inhibition above about 25%
Numbers stand for hits; - = inactive. This excerpt belongs to a sample that is enriched for hits.

SMILES	ROC1-CUL1 inh
O=C1c2c(Cl)c(Cl)c(Cl)c(Cl)c2C(=O)C1C(c1ccccc1)c1ccccc1	62
Cn1ccnc1Sc1ccc([N+](=O)[O-])c(Sc2nccn2C)n1	-
CCOc1ccc(CN2CCc3c(C(=O)N4CCCCC4C(=O)OC)c(OC)cc(=O)n3CC2)cc1 (stereo not given)	-
Nc1nc(N)c2sc3nc(-c4cccs4)cc(-c4ccc(F)cc4)c3c2n1	-
COc1cc(/C=C2\C(=O)N(c3ccc(S(N)(=O)=O)cc3)N=C2C)cc(OC)c1OC	32.1
O=C1N=C(Cl)C(N=Nc2ccc(Cl)cc2)C(=NCCO)N1 (stereo not given)	-
Cc1ccc(NC(=O)CN2C(=O)S/C(=C\c3ccc(-c4cc(C(=O)O)ccc4Cl)o3)C2=O)cc1C	-
COc1ccc2ccccc2c1C1C(C(C)=O)=C(C)N=c2s/c(=C\c3cn(CC(=O)NCc4ccco4)c4ccccc34)c(=O)n21 (stereo not given)	-
O=C1NC(=O)C(=Cc2cc(O)c(O)c(Br)c2)C(=O)N1	49
c1ccc2c(c1)Oc1ccccc1C2n1ccnc1	-
COc1cc(NCCCCCCCN)c2ncccc2c1	-
O=S(=O)(c1ccc2cccc3c2c1CC3)N1CCSC1c1ccc(Cl)cc1Cl (stereo not given)	-
CC(C)N1C(=O)C(C=Nc2cc(Cl)c(Cl)cc2Cl)C(=O)N(Cc2ccco2)C1=O (stereo not given)	-
O=C(Nc1nc2ccc(Cl)cc2s1)c1ccc(C(F)(F)F)cc1	-
N=C1S/C(=C\c2ccc(-c3ccccc3C(=O)O)o2)C(=O)N1c1ccc(Cl)cc1Cl	99.7
Cc1cccc2c(C(=O)O)cc(-c3ccccc3O)nc12	29
N=C1CC(=O)Nc2nnc(SCc3ccc(Br)cc3)n21	-
CCN=C1CC=C(Br)C=C(C(=O)/C=C/c2cccc(Cl)c2Cl)C1=O	-
CC1=NC(=O)NC(c2ccc(O)cc2)C1C(=O)OCC(F)(F)F (stereo not given)	-
COc1cc(C)c([N+](=O)[O-])c2c(=O)ccoc12	-
O=C(O)CN1C(=O)/C(=C/c2ccc(F)c(Br)c2)SC1=S	-
CCN=C1CC=CC=C(C(=O)/C=C/c2cc(OC)ccc2OC)C1=O	-
Cc1sc2nc(-c3ccc(-c4ccc(Cl)c(C(=O)O)c4)o3)[nH]c(=O)c2c1C	47.2
Cc1cc(C)cc(-n2c(C)c(C)n3c4c(=O)n(C)c(=O)n(C)c4nc23)c1	-
CC1CN(CC(=O)NCCC2(c3ccccc3)CCOC(C)(C)C2)Cc2ccccc2O1 (stereo not given)	-
SMILES	ROC1-CUL1 inh
O=C1C(Br)=CC2=C(c3ccccc3C(=O)O)C3C=C(Br)C(=O)C(Br)C3OC2=C1Br (stereo not given)	117
COc1cc(/C=C2/C(=O)NN(c3ccc(I)cc3)C2=O)cc(Br)c1OC(C)=O	-
O=C1N(c2ccccc2)N=C(c2ccccc2)C1(Br)Br	60
CCOC(=O)C1=C(C)N=c2s/c(=C\c3ccc(I)cc3)c(=O)n2C1c1ccc(OC)cc1 (stereo not given)	-
COc1ccc(NC(=O)CSc2ncc3c(n2)-c2cc(Cl)ccc2N(Cc2ccccc2F)S3(=O)=O)cc1	45
O=C(O)CSc1ccc(Cl)cc1	-
CCN=C1CC=CC=C(C(=O)/C=C/c2cccc(OC)c2OC)C1=O	-
O=C1N(Cc2ccccc2)c2c(Cl)cccc2C12OCCCO2	-
O=C(CSc1nc2ccccc2c(=O)[nH]1)c1ccc(Cl)cc1	-
O=C(O)CN1C(=O)/C(=C\c2cc(Cl)cc(Br)c2O)SC1=S	81.1
CN(CCC(=O)/C=C/c1cccc(F)c1)CCc1ccc2c(c1)OCO2	50
O=S(=O)(Oc1ccc(-c2ccccc2)cc1)c1ccccc1	-
O=[N+]([O-])c1ccsc1C1OCCO1	-
Cc1c(-c2nnc(-c3ccccc3)o2)nnn1-c1ccc(Br)cc1	-
CCOC(=O)c1ccc(CNC(=O)C2CCCN2c2nc(C)c3ccc(S(C)(=O)=O)cc3n2)o1 (stereo not given)	-
COc1cc(/C=C2\C(=O)NN(c3ccc(Cl)c(Cl)c3)C2=O)cc(Br)c1O	-
CCOC(=O)c1c(NC(=O)c2ccc(C)cc2)sc2c1CCCCC2	-
O=C1NN(c2ccccc2)C(=O)/C1=C\c1ccc(-c2ccc(C(=O)O)c(Cl)c2)o1	-
COc1ccc2c(=O)c(Br)cccc2c1OC	-
O=C1C(C2Nc3ccccc3C2=O)=Nc2ccccc21 (stereo not given)	-
Cc1nc(SCC(=O)Nc2ccc3c(c2)OCCO3)c2c3c(sc2n1)CCCC3	42
CCC(=O)N1CCc2cc(S(=O)(=O)NC(CC(C)C)C(=O)NCCc3ccccc3)ccc21 (stereo not given)	-
CCc1ccc(NC(=O)CN2CCN(C3CCCCC3)C(=O)C2=O)cc1	-
CC1=C[C@@H]2[C@H]1[C@@H]1[C@@H](C)C(=O)N1N2C(=O)OCc1ccc([N+](=O)[O-])cc1	-
Cc1cc(Br)cc2c(N=Nc3ccccn3)c(O)n(C)c12	-
SMILES	ROC1-CUL1 inh
O=C1NC(=S)S/C1=C/C=C/c1ccccc1Cl	-
C(=C1Sc2ccccc2S1)c1ccco1	57
COC(=O)C1C(=O)/C(=C/c2cccc(O)c2)SC1=Nc1ccccc1F (stereo not given)	-
N#CC1C(=N)C(C#N)(C#N)[C@H](c2cc(Br)cs2)[C@H]2CN(Cc3ccccc3)CC=C12 (stereo not given in full)	-
CCC(=O)c1csc2ccc(Br)cc12	-
O=C(O)Cc1ccccc1Sc1ccc(Cl)cc1	-
CCN=C1CC=CC=C(C(=O)/C=C/c2cccc(Cl)c2)C1=O	-
COC(=O)COc1ccccc1/C=C1/C(=O)N(c2ccc(Cl)cc2)C(=S)N1C	-
O=C(CCCn1cncn1)NCCN1Cc2ccccc2OC(c2ccccc2F)C1 (stereo not given)	-
COc1ccc(/C=C2\C(=O)NN(c3cccc(Cl)c3)C2=O)cc1	-
